What all share (assay): NCI-60 one-dose screen, 48 h (100 = growth as untreated, 0 = no growth, -100 = all killed)
What all share (conditions): 10 µM unless noted

Assay [1] concerns SR leukemia.
Assay [2] relates to RPMI-8226 leukemia.
The subject of assay [3] is OVCAR-8 ovarian.
The subject of assay [4] is OVCAR-5 ovarian.
The test system of assay [5] is OVCAR-4 ovarian.
The subject of assay [6] is SK-OV-3 ovarian.
Assay [7] deals with IGROV1 ovarian.
The subject of assay [8] is OVCAR-3 ovarian.
Assay [9] relates to HS 578T breast.
Assay [10] concerns NCI/ADR-RES ovarian.
Assay [11] has as its system T-47D breast.
The subject of assay [12] is BT-549 breast.
The test system of assay [13] is MDA-MB-435 melanoma.
The subject of assay [14] is SW-620 colon.
Assay [15] relates to MCF7 breast.
Assay [16] deals with HCT-116 colon.
Assay [17] concerns HCC-2998 colon.
The test system of assay [18] is KM12 colon.

This passage reports growth results from PubChem BioAssay (NCI).

“And” between values parts separate entries of the source, which are not always exact repeats. Identical values can stand only once. Compounds without any hit were thinned out: in the full panel of roughly 83,000, 20% have a hit.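 Values shown are percent growth following 48 h exposure of cells in 96-well plates to a single concentration of compound; below 10 was considered active.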 Values without a mark were called inactive. The source made the active and inactive calls.

Take `O=C(Nc1ncc(Cc2cccc(C(F)(F)F)c2)s1)c1ccc(-n2cnnn2)cc1`: the growth in assay [1] was 61.2%; in assay [2], 51.5%; in assay [3], 58.5%; in assay [4] it was 74.2%; in assay [5], 33.6%; in assay [6], 86.4%. Also, the growth is 74.6% in [7]; 72.1% in assay [8]; 79.3% in assay [9]; 35.9% in assay [10]; 44.7% in assay [11]; 67.6% in [12]. Further, the growth in assay [13] is 24%; in [14], 53.4%; in assay [15], 28.7%; in assay [16] it was 42.4%; in assay [17], 48.9%; in [18], 28.8%.
`COc1ccc(NC(=O)Nc2ccccc2CNc2nc(Nc3ccc(OCCN4CCCC4)cc3)ncc2Cl)cc1`: the growth in assay [1] was 11.6%; in assay [2], -18.5% (active); in assay [3] it was -18.2% (active); in [4], 21.1%; in assay [5], -74.3% (active); in assay [6], 58.5%. In addition, the growth is 24.3% in assay [7]; -83.8% (active) in assay [8]; -67.7% (active) in assay [9]; 6.48% (active) in [10]; 27.2% in assay [11]; 32% in assay [12]. Further, the growth in assay [13] was -70.9% (active); in assay [14], 2.1% (active); in [15], -60.5% (active); in assay [16], -20.1% (active); in [17], 16.3%; in [18], 0.945% (active).
With `COc1ccc(Cn2cc(C(=O)Nc3cccnc3Nc3ccccc3)nn2)cc1`, the growth in assay [1] is 94.9%; in assay [2], 96.3%; in assay [3], 101%; in assay [4] it was 107%; in assay [5], 95%; in assay [6], 112%. Moreover, the growth in [7] was 102%; in assay [8], 118%; in [9] it was 94.1%; in assay [10], 89.8%; in assay [11], 91.7%; in assay [12] it was 86.9%. Besides, the growth is 96.5% in [13]; 112% in assay [14]; 91% in [15]; 103% in assay [16]; 88.5% in assay [17]; 97.8% in assay [18].
Turning to `COc1ccc(Oc2nc(Nc3ccc(N4CCOCC4)cc3)ncc2NC(=O)c2cccc(C(F)(F)F)c2)cc1`, the growth was 35.7% in assay [1]; 59.8% in [2]; 78.5% in assay [3]; 111% in assay [4]; 96.4% in assay [5]; 85.7% in assay [6]. Besides, the growth was 88.5% in assay [7]; 82.7% in assay [8]; 91.4% in assay [9]; 79.7% in assay [10]; 76.5% in assay [11]; 96.9% in assay [12]. The growth is 98.2% in assay [13]; 87.1% in assay [14]; 79.3% in [15]; 70.2% in assay [16]; 75.9% in assay [17]; 59.3% in assay [18].
For `Cn1cc(-c2nonc2-c2cn(C)c3ccc(Br)cc23)c2ccccc21`, the growth in assay [1] was 11.1%; in [2] it was 29.6%; in [3], 36.8%; in assay [4], 58.1%; in assay [5] it was 55.5%; in [6], 37.9%. Moreover, the growth is 45.6% in assay [7]; 3.66% (active) in assay [8]; -1.89% (active) in assay [9]; 21% in [10]; 23.6% in assay [11]; 34% in [12]. For the same compound, the growth in assay [13] was -20.3% (active); in [14] it was 14.7%; in [15], 15.4%; in assay [16] it was 17.1%; in [17] it was 67.9%; in assay [18] it was 23.3%.
For `C=C[C@]1(C)C=C2CC[C@@H]3C(C)(C)C(=O)CC[C@@]3(C)[C@@H]2CC1`, the growth is 102% in assay [1]; 98.3% in [2]; 103% in [3]; 111% in assay [4]; 102% in [5]; 111% in assay [6]. Also, the growth is 11.3% in assay [7]; 109% in [8]; 104% in assay [9]; 110% in [10]; 105% in assay [11]; 126% in assay [12]. The growth was 101% in assay [13]; 105% in assay [14]; 101% in assay [15]; 103% in [16]; 107% in assay [17]; 98.6% in assay [18].
For the compound `COc1ccc(-c2cc(-c3cccnc3)nc3sc4c(Cl)nnnc4c23)cc1OC`, the growth in assay [1] was 6.41% (active); in assay [2], 58%; in assay [3], 91.4%; in assay [4], 118%; in assay [5] it was 96.5%; in assay [6], 109%. Also, the growth in [7] was 81.6%; in assay [8], 91.9%; in assay [9] it was 89.2%; in [10] it was 108%; in [11], 63.6%; in assay [12], 99.9%. In addition, the growth in assay [13] was 104%; in assay [14], 50.2%; in assay [15], 43.8%; in assay [16], 94.8%; in assay [17], 115%; in assay [18], 95.1%.
Take `CCOC(=O)n1cc(-c2nonc2-c2cn(C)c3ccc(OC)cc23)c2cc(F)ccc21`: the growth in assay [1] is 79%; in [2] it was 74.5%; in assay [3] it was 75.7%; in assay [4], 62%; in [5], 75%; in [6], 81%. Moreover, the growth is 73.2% in assay [7]; 87.4% in assay [8]; 70.2% in assay [9]; 82.2% in assay [10]; 73% in assay [11]; 86.9% in assay [12]. Also, the growth in assay [13] was 85.7%; in assay [14] it was 80.5%; in assay [15] it was 77.6%; in assay [16], 77.3%; in assay [17], 91.9%; in [18], 77.7%.
On to `Nn1c(-c2ccc(Cl)cc2)nc2c(-c3ccc(Cl)cc3)nc3ccc(Cl)cc3c2c1=O`, for which the growth in assay [1] is -62.1% (active); in assay [2], 30.1%; in assay [3], 11.6%; in assay [4], 68.7%; in [5], -78.1% (active); in assay [6], 20.3%. The growth was 7.14% (active) in assay [7]; -81.5% (active) in assay [8]; -14.1% (active) in [9]; 52.4% in [10]; 9.59% (active) in assay [11]; 45.1% in assay [12]. Also, the growth in assay [13] was 37.4%; in assay [14] it was -66.1% (active); in [15], 21.7%; in [16] it was -100% (active); in assay [17], 372%; in [18] it was 36.9%.
Regarding `COc1ccc(-c2ccc(-c3ccc(C(=N)N)cn3)s2)cc1Cl`, the growth in [1] is 0.301% (active); in [2] it was -41.6% (active); in [3], -50.5% (active); in assay [4], -95.5% (active); in assay [5] it was -82.8% (active); in [6], 100%. Besides, the growth in [7] is -83% (active); in assay [8], -38.1% (active); in assay [9] it was -68.5% (active); in [10], 0.998% (active); in [11], -43.4% (active); in assay [12], 107%. Also, the growth in assay [13] is -96.9% (active); in assay [14], -87.5% (active); in [15], -68.9% (active); in assay [16], -62.6% (active); in assay [17], -80.9% (active); in assay [18], -45.3% (active).
With `Nc1nc(N)c2c(n1)NC(c1cccc(Nc3ccnc4cc(C(F)(F)F)ccc34)c1)CC(c1ccc(F)cc1)=N2` (stereo not given), the growth was -7.72% (active) in [1]; 3.03% (active) in assay [2]; 63.1% in assay [3]; 108% in assay [4]; 57.9% in assay [5]; 63.1% in assay [6]. The growth is 50.5% in assay [7]; 26.4% in assay [8]; 42.1% in assay [9]; 70.7% in [10]; 68.3% in assay [11]; 100% in assay [12]. The growth in [13] was -24.7% (active); in assay [14], 26.4%; in [15], 16.7%; in assay [16], 22.4%; in assay [17], 54%; in [18] it was 30.2%.
Turning to `O=C(O)c1ccccc1Cc1ccc(F)c2ccccc12`, the growth in assay [1] was 107% and 100%; in assay [2] it was 110% and 96.2%; in assay [3], 101% and 102%; in [4], 112% and 96.7%; in [5] it was 110% and 96.6%; in assay [6], 102% and 122%. For the same compound, the growth in assay [7] is 113% and 119%; in assay [8] it was 98.6% and 108%; in [9] it was 95% and 103%; in [10] it was 114% and 110%; in assay [11] it was 101% and 108%; in assay [12], 134% and 106%. For the same compound, the growth in [13] is 110% and 109%; in [14] it was 105% and 95.8%; in [15], 99.2% and 102%; in assay [16], 120% and 101%; in [17], 109% and 103%; in assay [18] it was 103% and 104%.
As for `N#CSc1c[nH]c2ccc(/C=C/C(=O)/C=C(/C=C/c3ccc4[nH]cc(SC#N)c4c3)OB(F)F)cc12`, the growth was -25.1% (active) in [1]; -12.2% (active) in assay [2]; -21.6% (active) in assay [3]; 17% in [4]; 1% (active) in assay [5]; 98.4% in assay [6]. For the same compound, the growth in [7] was -55.5% (active); in [8], -52.8% (active); in assay [9], 26.8%; in assay [10], 10.9%; in assay [11] it was -7.65% (active); in assay [12], -10.2% (active). Moreover, the growth in assay [13] is -77.4% (active); in assay [14], 2.13% (active); in [15], 7.23% (active); in assay [16] it was -49.5% (active); in assay [17] it was 31.9%; in assay [18], 19.6%.
As for `CC/C(=C(/c1ccc(O)cc1)c1ccc(OCCN2CCCCCC2)cc1)c1ccc(Cl)cc1`, the growth in assay [1] was -24% (active); in assay [2] it was -41.6% (active); in assay [3], 83.6%; in assay [4] it was 75%; in [5], 87.4%; in assay [6], 96.4%. For the same compound, the growth in [7] was 77.3%; in assay [8], 61%; in assay [9], 85.3%; in assay [10], 84.5%; in assay [11] it was 51.9%; in assay [12] it was 69.8%. Besides, the growth is 81.1% in assay [13]; 62.6% in [14]; 13% in assay [15]; -53% (active) in assay [16]; 28.8% in assay [17]; 38.2% in assay [18].
Take `COc1ccccc1/C=C1\COc2ccc(O)c(O)c2C1=O`: the growth in assay [1] was 8.02% (active); in assay [2], -19.3% (active); in [3], 9.04% (active); in [4] it was 28.3%; in [5] it was 28.1%; in [6], 60.3%. Also, the growth in [7] was 6.74% (active); in assay [8], -11.8% (active); in assay [9], 10.4%; in assay [10] it was 3.53% (active); in assay [11] it was 11.6%; in assay [12], 24.2%. Also, the growth in [13] was 8.84% (active); in [14] it was 3.71% (active); in [15] it was 14.8%; in assay [16] it was 8.37% (active); in [17] it was 69.7%; in assay [18], 20.8%.
